# Columns and labels:
# Test in all cases: PBM; 200 nM protein, PBS
# Settings in all cases: dsDNA, one strand shown
# HOXD13 [1] = target: HOXD13 (Homo sapiens, UniProt P35453 263-343, T313R)
# HOXD13 [2] = target: HOXD13 (Homo sapiens, UniProt P35453 263-343)
# HOXD13 [3] = target: HOXD13 (Homo sapiens, UniProt P35453 263-343, T313A)
# HOXD13 (Homo sapiens, UniProt P35453 263-343, T313A), sequence (P35453 263-343 T313A): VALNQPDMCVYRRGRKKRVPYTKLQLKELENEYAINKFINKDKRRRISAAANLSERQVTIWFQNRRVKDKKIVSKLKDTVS
# HOXD13 (Homo sapiens, UniProt P35453 263-343, T313R), sequence (P35453 263-343 T313R): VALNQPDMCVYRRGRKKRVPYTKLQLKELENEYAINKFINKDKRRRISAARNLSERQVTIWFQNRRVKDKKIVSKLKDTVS
# HOXD13 (Homo sapiens, UniProt P35453 263-343), sequence (P35453 263-343): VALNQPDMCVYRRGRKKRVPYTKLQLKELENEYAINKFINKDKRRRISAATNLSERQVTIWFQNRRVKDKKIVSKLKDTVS
sequence,measurement,setting,value
TCGATCGA,binding signal,HOXD13 [1],"9.65 upbm affinity estimate (log intensity, higher = more binding, comparable within an allelic series)"
same,binding signal,HOXD13 [2],"9.44 upbm affinity estimate (log intensity, higher = more binding, comparable within an allelic series)"
same,binding signal,HOXD13 [3],"9.58 upbm affinity estimate (log intensity, higher = more binding, comparable within an allelic series)"
CCAGTAAA,binding signal,HOXD13 [1],"10.4 upbm affinity estimate (log intensity, higher = more binding, comparable within an allelic series)"
same,binding signal,HOXD13 [2],"11.5 upbm affinity estimate (log intensity, higher = more binding, comparable within an allelic series)"
same,binding signal,HOXD13 [3],"11.2 upbm affinity estimate (log intensity, higher = more binding, comparable within an allelic series)"
CTATAAAG,binding signal,HOXD13 [1],"10.8 upbm affinity estimate (log intensity, higher = more binding, comparable within an allelic series)"
same,binding signal,HOXD13 [2],"11.9 upbm affinity estimate (log intensity, higher = more binding, comparable within an allelic series)"
same,binding signal,HOXD13 [3],"11.6 upbm affinity estimate (log intensity, higher = more binding, comparable within an allelic series)"
CTACGTAG,binding signal,HOXD13 [1],"9.84 upbm affinity estimate (log intensity, higher = more binding, comparable within an allelic series)"
same,binding signal,HOXD13 [2],"9.97 upbm affinity estimate (log intensity, higher = more binding, comparable within an allelic series)"
same,binding signal,HOXD13 [3],"9.71 upbm affinity estimate (log intensity, higher = more binding, comparable within an allelic series)"
CCCGCCCC,binding signal,HOXD13 [1],"9.6 upbm affinity estimate (log intensity, higher = more binding, comparable within an allelic series)"
same,binding signal,HOXD13 [2],"9.54 upbm affinity estimate (log intensity, higher = more binding, comparable within an allelic series)"
same,binding signal,HOXD13 [3],"9.7 upbm affinity estimate (log intensity, higher = more binding, comparable within an allelic series)"
GAGCCCAC,binding signal,HOXD13 [1],"9.49 upbm affinity estimate (log intensity, higher = more binding, comparable within an allelic series)"
same,binding signal,HOXD13 [2],"9.6 upbm affinity estimate (log intensity, higher = more binding, comparable within an allelic series)"
same,binding signal,HOXD13 [3],"9.72 upbm affinity estimate (log intensity, higher = more binding, comparable within an allelic series)"
GGGAGAAC,binding signal,HOXD13 [1],"9.51 upbm affinity estimate (log intensity, higher = more binding, comparable within an allelic series)"
same,binding signal,HOXD13 [2],"9.63 upbm affinity estimate (log intensity, higher = more binding, comparable within an allelic series)"
same,binding signal,HOXD13 [3],"9.68 upbm affinity estimate (log intensity, higher = more binding, comparable within an allelic series)"
AAGGCGAG,binding signal,HOXD13 [1],"9.65 upbm affinity estimate (log intensity, higher = more binding, comparable within an allelic series)"
same,binding signal,HOXD13 [2],"9.72 upbm affinity estimate (log intensity, higher = more binding, comparable within an allelic series)"
same,binding signal,HOXD13 [3],"9.78 upbm affinity estimate (log intensity, higher = more binding, comparable within an allelic series)"
GTTTTATA,binding signal,HOXD13 [1],"10.8 upbm affinity estimate (log intensity, higher = more binding, comparable within an allelic series)"
same,binding signal,HOXD13 [2],"11.8 upbm affinity estimate (log intensity, higher = more binding, comparable within an allelic series)"
same,binding signal,HOXD13 [3],"11.6 upbm affinity estimate (log intensity, higher = more binding, comparable within an allelic series)"
GGGTTGAA,binding signal,HOXD13 [1],"9.64 upbm affinity estimate (log intensity, higher = more binding, comparable within an allelic series)"
same,binding signal,HOXD13 [2],"9.57 upbm affinity estimate (log intensity, higher = more binding, comparable within an allelic series)"
same,binding signal,HOXD13 [3],"9.62 upbm affinity estimate (log intensity, higher = more binding, comparable within an allelic series)"
CTTGTTAA,binding signal,HOXD13 [1],"10.6 upbm affinity estimate (log intensity, higher = more binding, comparable within an allelic series)"
same,binding signal,HOXD13 [2],"11.8 upbm affinity estimate (log intensity, higher = more binding, comparable within an allelic series)"
same,binding signal,HOXD13 [3],"11.7 upbm affinity estimate (log intensity, higher = more binding, comparable within an allelic series)"
CCTCCGCC,binding signal,HOXD13 [1],"9.44 upbm affinity estimate (log intensity, higher = more binding, comparable within an allelic series)"
same,binding signal,HOXD13 [2],"9.44 upbm affinity estimate (log intensity, higher = more binding, comparable within an allelic series)"
same,binding signal,HOXD13 [3],"9.54 upbm affinity estimate (log intensity, higher = more binding, comparable within an allelic series)"
CAGTGGGG,binding signal,HOXD13 [1],"9.47 upbm affinity estimate (log intensity, higher = more binding, comparable within an allelic series)"
same,binding signal,HOXD13 [2],"9.55 upbm affinity estimate (log intensity, higher = more binding, comparable within an allelic series)"
same,binding signal,HOXD13 [3],"9.72 upbm affinity estimate (log intensity, higher = more binding, comparable within an allelic series)"
CAGGCGAC,binding signal,HOXD13 [1],"9.59 upbm affinity estimate (log intensity, higher = more binding, comparable within an allelic series)"
same,binding signal,HOXD13 [2],"9.52 upbm affinity estimate (log intensity, higher = more binding, comparable within an allelic series)"
same,binding signal,HOXD13 [3],"9.66 upbm affinity estimate (log intensity, higher = more binding, comparable within an allelic series)"
AGTTTATA,binding signal,HOXD13 [1],"10.7 upbm affinity estimate (log intensity, higher = more binding, comparable within an allelic series)"
same,binding signal,HOXD13 [2],"11.9 upbm affinity estimate (log intensity, higher = more binding, comparable within an allelic series)"
same,binding signal,HOXD13 [3],"11.6 upbm affinity estimate (log intensity, higher = more binding, comparable within an allelic series)"
ATTTACAA,binding signal,HOXD13 [1],"10.7 upbm affinity estimate (log intensity, higher = more binding, comparable within an allelic series)"
same,binding signal,HOXD13 [2],"11.8 upbm affinity estimate (log intensity, higher = more binding, comparable within an allelic series)"
same,binding signal,HOXD13 [3],"11.6 upbm affinity estimate (log intensity, higher = more binding, comparable within an allelic series)"
CCGGCCCA,binding signal,HOXD13 [1],"9.49 upbm affinity estimate (log intensity, higher = more binding, comparable within an allelic series)"
same,binding signal,HOXD13 [2],"9.55 upbm affinity estimate (log intensity, higher = more binding, comparable within an allelic series)"
same,binding signal,HOXD13 [3],"9.54 upbm affinity estimate (log intensity, higher = more binding, comparable within an allelic series)"
CCGTAAAA,binding signal,HOXD13 [1],"10.5 upbm affinity estimate (log intensity, higher = more binding, comparable within an allelic series)"
same,binding signal,HOXD13 [2],"11.8 upbm affinity estimate (log intensity, higher = more binding, comparable within an allelic series)"
same,binding signal,HOXD13 [3],"11.6 upbm affinity estimate (log intensity, higher = more binding, comparable within an allelic series)"
CACCGCCA,binding signal,HOXD13 [1],"9.56 upbm affinity estimate (log intensity, higher = more binding, comparable within an allelic series)"
same,binding signal,HOXD13 [2],"9.65 upbm affinity estimate (log intensity, higher = more binding, comparable within an allelic series)"
same,binding signal,HOXD13 [3],"9.8 upbm affinity estimate (log intensity, higher = more binding, comparable within an allelic series)"
AATAAACC,binding signal,HOXD13 [1],"10.6 upbm affinity estimate (log intensity, higher = more binding, comparable within an allelic series)"
same,binding signal,HOXD13 [2],"11.8 upbm affinity estimate (log intensity, higher = more binding, comparable within an allelic series)"
same,binding signal,HOXD13 [3],"11.6 upbm affinity estimate (log intensity, higher = more binding, comparable within an allelic series)"
CCCTGGAG,binding signal,HOXD13 [1],"9.64 upbm affinity estimate (log intensity, higher = more binding, comparable within an allelic series)"
same,binding signal,HOXD13 [2],"9.55 upbm affinity estimate (log intensity, higher = more binding, comparable within an allelic series)"
same,binding signal,HOXD13 [3],"9.78 upbm affinity estimate (log intensity, higher = more binding, comparable within an allelic series)"
GTTTAATA,binding signal,HOXD13 [1],"10.8 upbm affinity estimate (log intensity, higher = more binding, comparable within an allelic series)"
same,binding signal,HOXD13 [2],"11.8 upbm affinity estimate (log intensity, higher = more binding, comparable within an allelic series)"
same,binding signal,HOXD13 [3],"11.6 upbm affinity estimate (log intensity, higher = more binding, comparable within an allelic series)"
CCTATTAA,binding signal,HOXD13 [1],"11 upbm affinity estimate (log intensity, higher = more binding, comparable within an allelic series)"
same,binding signal,HOXD13 [2],"12.1 upbm affinity estimate (log intensity, higher = more binding, comparable within an allelic series)"
same,binding signal,HOXD13 [3],"11.9 upbm affinity estimate (log intensity, higher = more binding, comparable within an allelic series)"
CCGCCCTC,binding signal,HOXD13 [1],"9.56 upbm affinity estimate (log intensity, higher = more binding, comparable within an allelic series)"
same,binding signal,HOXD13 [2],"9.65 upbm affinity estimate (log intensity, higher = more binding, comparable within an allelic series)"
same,binding signal,HOXD13 [3],"9.66 upbm affinity estimate (log intensity, higher = more binding, comparable within an allelic series)"
GGGCCGGA,binding signal,HOXD13 [1],"9.43 upbm affinity estimate (log intensity, higher = more binding, comparable within an allelic series)"
same,binding signal,HOXD13 [2],"9.41 upbm affinity estimate (log intensity, higher = more binding, comparable within an allelic series)"
same,binding signal,HOXD13 [3],"9.47 upbm affinity estimate (log intensity, higher = more binding, comparable within an allelic series)"

# Reference: PMC11006913
